Test [1] is described as follows: NCI Yeast Anticancer Drug Screen. Data for the rad50 strain (AID 155).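 Further: 0% = growth of vehicle-only cultures of the same strain.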 The conditions noted are these: S. cerevisiae rad50 strain growth inhibition, hits give high values. In short, it runs like this: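 Genetically altered yeast (DNA repair pathway); compound treatment; growth inhibition vs vehicle ctrl.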
The nature of test [2]: NCI Yeast Anticancer Drug Screen. Data for the mec2-1 strain (AID 157). The conditions noted are these: S. cerevisiae mec2-1 strain, hits give high values. In short, it runs like this: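 Mutant yeast (mec2-1) grown with compound; growth inhibition relative to vehicle control reported.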
The nature of test [3]: NCI Yeast Anticancer Drug Screen. Data for the sgs1 mgt1 strain (AID 161).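 Further: 0% = growth of cultures given vehicle only.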 The conditions noted are these: S. cerevisiae sgs1 mgt1 strain, hits give high values. In short, it runs like this: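 Growth of a repair-deficient yeast mutant was monitored after compound treatment and expressed as inhibition relative to vehicle-treated cultures.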
Test [4] in a line: NCI Yeast Anticancer Drug Screen. Data for the cln2 rad14 strain (AID 165).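 Further: 0% = growth equal to vehicle treated cultures.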 The conditions noted are these: S. cerevisiae cln2 rad14 strain, hits give high values. Put shortly:
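Readout is yeast growth inhibition versus vehicle-treated controls, using a strain with cln2 and rad14 alterations exposed to compound.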

Test [5] is described as follows: NCI Yeast Anticancer Drug Screen. Data for the bub3 strain (AID 167). The note with it: S. cerevisiae bub3 mutant strain, hits give high values. In short, it runs like this: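 Yeast carrying a defined mutation is treated with each compound, and growth is compared with that of vehicle-exposed cells to give inhibition.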
A short description of test [6]: NCI Yeast Anticancer Drug Screen. Data for the mlh1 rad18 strain (AID 175). The conditions noted are these: S. cerevisiae mlh1 rad18 strain growth inhibition, hits give high values. Put shortly: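 Genetically defined yeast (DNA repair-deficient) exposed to compounds; growth inhibition determined relative to vehicle.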
Setting [7] is: at 5.0 µM (retest, dose inferred, filed as 0.5).
Setting [8] is: at 50.0 µM (retest, dose inferred, filed as 5.0).

Drawing on PubChem BioAssay (NCI), this text covers growth inhibition for ten compounds.

This is part of a sample that, as a whole, favours compounds with a hit. Of some 79,000 tested, about 15% had one in any assay. A number with no mark means an inactive call. The source made the active and inactive calls. No stated cut-off is given here; in the data, active means growth inhibition above about 70%; inactive means the rest.

Regarding `CCC[CH2][Pb]([CH2]CCC)([CH2]CCC)[n]1ccnc1`, the growth inhibition in test [1] (setting [7]) is 99% (active); in test [1] (setting [8]), 99% (active); in test [1] (at 50.0 µM) it was 90.2% (active); in test [2] (setting [7]) it was 99% (active); in test [2] (setting [8]), 99% (active); in test [2] (at 50.0 µM), 92.7% (active). Moreover, the growth inhibition in test [3] (setting [7]) is 98% (active); in test [3] (setting [8]) it was 98% (active); in test [3] (at 50.0 µM), 93.7% (active); in test [4] (setting [7]) it was 97% (active); in test [4] (setting [8]), 99% (active); in test [4] (at 50.0 µM) it was 91.6% (active). Moreover, the growth inhibition is 99% (active) in test [5] (setting [7]); 93% (active) in test [5] (setting [8]); 92.2% (active) in test [5] (at 50.0 µM); 99% (active) in test [6] (setting [7]); 99% (active) in test [6] (setting [8]); 91% (active) in test [6] (at 50.0 µM).

On to `CC1(CO)C(O)CCC2(C)C1CCC1CC3CC12CCC3(O)CO` (configuration not stated), for which the growth inhibition was 4% in test [1] (setting [7]); 87% (active) in test [1] (setting [8]); -3.35% in test [1] (at 50.0 µM); 65% in test [2] (setting [7]); 99% (active) in test [2] (setting [8]); -18.8% in test [2] (at 50.0 µM). The growth inhibition was 1% in test [3] (setting [7]); 80% (active) in test [3] (setting [8]); 19.1% in test [3] (at 50.0 µM); -13% in test [4] (setting [7]); 68% in test [4] (setting [8]); -0.7% in test [4] (at 50.0 µM). Besides, the growth inhibition was -27% in test [5] (setting [7]); 77% (active) in test [5] (setting [8]); -10% in test [5] (at 50.0 µM); 14% in test [6] (setting [7]); 91% (active) in test [6] (setting [8]); 3.7% in test [6] (at 50.0 µM).

With `Cc1cc(N(CCCl)CCCl)ccc1C1N(Cc2ccc(N(CCCl)CCCl)cc2Cl)CCCN1Cc1ccc(N(CCCl)CCCl)cc1Cl`, the growth inhibition is 81% (active) in test [1] (setting [7]); 96% (active) in test [1] (setting [8]); 97.8% (active) in test [1] (at 50.0 µM); 75% (active) in test [2] (setting [7]); 96% (active) in test [2] (setting [8]); 99.2% (active) in test [2] (at 50.0 µM). Also, the growth inhibition in test [3] (setting [7]) is 57%; in test [3] (setting [8]) it was 95% (active); in test [3] (at 50.0 µM) it was 98.2% (active); in test [4] (setting [7]) it was 77% (active); in test [4] (setting [8]), 93% (active); in test [4] (at 50.0 µM), 97.5% (active). Besides, the growth inhibition is 74% (active) in test [5] (setting [7]); 96% (active) in test [5] (setting [8]); 97.7% (active) in test [5] (at 50.0 µM); 99% (active) in test [6] (setting [7]); 93% (active) in test [6] (setting [8]); 98.6% (active) in test [6] (at 50.0 µM).

In the case of `Nc1ccc(Br)cc1C(=O)c1ccccc1`, the growth inhibition was 12% in test [1] (setting [7]); 95% (active) in test [1] (setting [8]); 99% (active) in test [1] (at 50.0 µM); 11% in test [2] (setting [7]); 97% (active) in test [2] (setting [8]); 99% (active) in test [2] (at 50.0 µM). The growth inhibition was 32% in test [3] (setting [7]); 98% (active) in test [3] (setting [8]); 99.2% (active) in test [3] (at 50.0 µM); 12% in test [4] (setting [7]); 95% (active) in test [4] (setting [8]); 92.5% (active) in test [4] (at 50.0 µM). The growth inhibition in test [5] (setting [7]) was 6%; in test [5] (setting [8]), 96% (active); in test [5] (at 50.0 µM), 94% (active); in test [6] (setting [7]), 14%; in test [6] (setting [8]), 95% (active); in test [6] (at 50.0 µM) it was 99.2% (active).

Turning to `CN1C(=O)C23CC4=CC=CC(O)C4N2C(=O)C1(CO)SS3` (configuration not stated), the growth inhibition is 99% (active) in test [1] (setting [7]); 99% (active) in test [1] (setting [8]); 92.8% (active) in test [1] (at 50.0 µM); 99% (active) in test [2] (setting [7]); 100% (active) in test [2] (setting [8]); 95% (active) in test [2] (at 50.0 µM). In addition, the growth inhibition in test [3] (setting [7]) was 99% (active); in test [3] (setting [8]), 100% (active); in test [3] (at 50.0 µM), 93.2% (active); in test [4] (setting [7]) it was 99% (active); in test [4] (setting [8]), 99% (active); in test [4] (at 50.0 µM), 92.5% (active). The growth inhibition in test [5] (setting [7]) is 99% (active); in test [5] (setting [8]), 99% (active); in test [5] (at 50.0 µM) it was 93.5% (active); in test [6] (setting [7]), 99% (active); in test [6] (setting [8]), 99% (active); in test [6] (at 50.0 µM), 93.5% (active).

On to `C/C(CC(=O)Nc1ccc([N+](=O)[O-])cc1)=N\Nc1ccc([N+](=O)[O-])cc1[N+](=O)[O-]`, for which the growth inhibition in test [1] (setting [7]) is 76% (active); in test [1] (setting [8]), 45%; in test [1] (at 50.0 µM), 72% (active); in test [2] (setting [7]) it was 48%; in test [2] (setting [8]), 47%; in test [2] (at 50.0 µM), 15.9%. Also, the growth inhibition in test [3] (setting [7]) is 48%; in test [3] (setting [8]), 40%; in test [3] (at 50.0 µM) it was 7.6%; in test [4] (setting [7]), 33%; in test [4] (setting [8]), 53%; in test [4] (at 50.0 µM), -33.9%. Also, the growth inhibition in test [5] (setting [7]) is 17%; in test [5] (setting [8]), 34%; in test [5] (at 50.0 µM) it was 32.5%; in test [6] (setting [7]) it was 67%; in test [6] (setting [8]), 36%; in test [6] (at 50.0 µM), 61.9%.

In the case of `COCCOCCOC(=O)CBr`, the growth inhibition in test [1] (setting [7]) was -2%; in test [1] (setting [8]), 96% (active); in test [1] (at 50.0 µM) it was 86.1% (active); in test [2] (setting [7]), -7%; in test [2] (setting [8]) it was 96% (active); in test [2] (at 50.0 µM) it was 82.5% (active). In addition, the growth inhibition was 1% in test [3] (setting [7]); 97% (active) in test [3] (setting [8]); 88.7% (active) in test [3] (at 50.0 µM); 1% in test [4] (setting [7]); 68% in test [4] (setting [8]); 40.7% in test [4] (at 50.0 µM). In addition, the growth inhibition in test [5] (setting [7]) was -3%; in test [5] (setting [8]) it was 94% (active); in test [5] (at 50.0 µM), 77.8% (active); in test [6] (setting [7]) it was -3%; in test [6] (setting [8]) it was 97% (active); in test [6] (at 50.0 µM), 92.2% (active).

Turning to `Cc1cc(CCN)c(C)c2c1oc1ccccc12`, the growth inhibition is -9% in test [1] (setting [7]); 95% (active) in test [1] (setting [8]); 98.5% (active) in test [1] (at 50.0 µM); -7% in test [2] (setting [7]); 88% (active) in test [2] (setting [8]); 70.2% (active) in test [2] (at 50.0 µM). Also, the growth inhibition in test [3] (setting [7]) was -7%; in test [3] (setting [8]), 99% (active); in test [3] (at 50.0 µM), 98.8% (active); in test [4] (setting [7]) it was -5%; in test [4] (setting [8]) it was 98% (active); in test [4] (at 50.0 µM) it was 62.8%. The growth inhibition in test [5] (setting [7]) is -22%; in test [5] (setting [8]), 96% (active); in test [5] (at 50.0 µM), 93% (active); in test [6] (setting [7]), -6%; in test [6] (setting [8]) it was 98% (active); in test [6] (at 50.0 µM), 98.6% (active).

For the compound `S=C1NCCN1`, the growth inhibition in test [1] (setting [7]) is 1%; in test [1] (setting [8]), 65%; in test [1] (at 50.0 µM), 12.2%; in test [2] (setting [7]), -4%; in test [2] (setting [8]) it was 15%; in test [2] (at 50.0 µM), 14.7%. The growth inhibition was 0% in test [3] (setting [7]); 35% in test [3] (setting [8]); -17.6% in test [3] (at 50.0 µM); 5% in test [4] (setting [7]); 14% in test [4] (setting [8]); 38.5% in test [4] (at 50.0 µM). The growth inhibition is -1% in test [5] (setting [7]), 21% in test [5] (setting [8]) and -2.65% in test [5] (at 50.0 µM).

With `Oc1c(Cl)c(Cl)cc(Cl)c1Cl`, the growth inhibition was 8% in test [1] (setting [7]); 90% (active) in test [1] (setting [8]); 23.5% in test [1] (at 50.0 µM); 7% in test [2] (setting [7]); 97% (active) in test [2] (setting [8]); 68.9% in test [2] (at 50.0 µM). Further, the growth inhibition in test [3] (setting [7]) was 34%; in test [3] (setting [8]) it was 95% (active); in test [3] (at 50.0 µM), 61.1%; in test [4] (setting [7]), -27%; in test [4] (setting [8]), 94% (active); in test [4] (at 50.0 µM), 79.8% (active). In addition, the growth inhibition in test [5] (setting [7]) is 13%; in test [5] (setting [8]) it was 92% (active); in test [5] (at 50.0 µM), 48.3%; in test [6] (setting [7]), -6%; in test [6] (setting [8]), 92% (active); in test [6] (at 50.0 µM), 61.8%.
